# Laboratory results: the supplement of paper PMC11624193, “Coupling cellular drug-target engagement to downstream pharmacology with CeTEAM” (Nature Communications, 2024)
# Values joined by “and” are separate entries in the source; they are usually repeats but may differ in a detail not shown here. Equal entries are not always repeated. Structures can show the parent of a compound that is named as a salt.
# Molecular target: PARP1 L713F-nLuc biosensor (HCT116) (UniProt P09874)
# Assay: PARP1 L713F-nLuc/akaLuc ratio relative to DMSO control (biosensor stabilization) (fold change); higher = more PARP1 biosensor stabilization (target engagement / stabilizer), active = hit call of the paper
# Conditions: stock concentration (mM; final µM = stock mM x 1): 2; 24 h;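 active = log2 fold change beyond 2 SD from the library mean after excluding viability outliers; inactive = within 2 SD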
# Sequence of PARP1 L713F-nLuc biosensor (HCT116) (P09874 whole entry L713F, looked up): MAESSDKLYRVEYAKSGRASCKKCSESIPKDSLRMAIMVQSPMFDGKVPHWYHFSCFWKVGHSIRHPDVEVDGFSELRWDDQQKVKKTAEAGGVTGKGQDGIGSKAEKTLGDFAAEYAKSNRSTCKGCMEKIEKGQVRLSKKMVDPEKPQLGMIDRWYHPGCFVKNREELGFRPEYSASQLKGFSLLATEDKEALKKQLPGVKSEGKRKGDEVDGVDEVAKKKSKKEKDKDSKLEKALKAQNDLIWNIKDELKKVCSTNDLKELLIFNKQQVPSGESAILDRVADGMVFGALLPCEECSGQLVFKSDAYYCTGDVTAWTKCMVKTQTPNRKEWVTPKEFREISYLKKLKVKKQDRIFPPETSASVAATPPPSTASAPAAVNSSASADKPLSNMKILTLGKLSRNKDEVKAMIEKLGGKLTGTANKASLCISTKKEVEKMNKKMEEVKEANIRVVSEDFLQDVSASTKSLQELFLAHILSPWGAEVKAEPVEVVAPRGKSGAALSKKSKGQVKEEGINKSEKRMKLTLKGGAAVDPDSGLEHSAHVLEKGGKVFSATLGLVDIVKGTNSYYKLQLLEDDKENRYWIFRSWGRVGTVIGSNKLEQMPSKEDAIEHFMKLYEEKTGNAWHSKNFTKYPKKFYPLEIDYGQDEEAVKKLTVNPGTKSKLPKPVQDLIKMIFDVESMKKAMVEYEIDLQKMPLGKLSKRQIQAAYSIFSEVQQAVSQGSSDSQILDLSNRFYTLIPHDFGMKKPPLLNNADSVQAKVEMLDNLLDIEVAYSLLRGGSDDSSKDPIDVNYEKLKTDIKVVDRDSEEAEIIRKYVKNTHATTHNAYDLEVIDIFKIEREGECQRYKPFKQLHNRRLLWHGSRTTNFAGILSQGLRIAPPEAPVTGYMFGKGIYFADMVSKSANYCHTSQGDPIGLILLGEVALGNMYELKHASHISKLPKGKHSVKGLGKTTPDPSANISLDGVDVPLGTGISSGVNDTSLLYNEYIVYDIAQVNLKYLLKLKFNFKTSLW
row,Compound,PARP1 L713F-nLuc/akaLuc ratio
1,Cc1nn(C)c(COc2ccc(N3CCN(S(=O)(=O)N(C)C)CC3)cc2)c1-c1cccc2c(CCCOc3cccc4ccccc34)c(C(=O)O)n(CCN3CCOCC3)c12,1.04 (inactive)
2,CCc1c(N(CC)C2CCOCC2)cc2oc(C3CCN(C(C)C)CC3)cc2c1C(=O)NCc1c(C)cc(C)[nH]c1=O,0.847 (inactive)
3,COc1cc2c(N3CCN(C(=O)Nc4ccc(OC(C)C)cc4)CC3)ncnc2cc1OCCCN1CCCCC1 [Tandutinib (MLN518)],1.73 (inactive)

# Same assay, conditions: stock concentration (mM; final µM = stock mM x 1): 10; 24 h
row,Compound,PARP1 L713F-nLuc/akaLuc ratio
1,"CC[C@H](CO)Nc1nc(NCc2ccccc2)c2ncn(C(C)C)c2n1 [Roscovitine (Seliciclib,CYC202)]",0.975 (inactive)
2,CCNc1nc(Nc2cc(F)c(C(=O)N3CCOCC3)cc2OC)ncc1C(F)(F)F,0.683 (inactive)
3,CCN(c1cc(C#CCN2CCOCC2)cc(C(=O)NCc2c(C)cc(C)[nH]c2=O)c1C)[C@H]1CC[C@H](N(C)CCOC)CC1,1.57 (inactive) and 1.94 (inactive)
4,CCn1c(-c2nonc2N)nc2c(C#CC(C)(C)O)ncc(OC[C@H]3CCCNC3)c21,1.03 (inactive) and 0.895 (inactive)
5,N#Cc1c[nH]c2ccc(-c3ccc(-c4c(O)cccc4O)cc3)cc12,0.933 (inactive)
6,C[C@]12CCCN1CC1=NNC(=O)c3cc(F)cc4[nH]c2c1c34 [Pamiparib],5.97 (active)
7,O=C(Nc1cccc(Nc2nccc(Nc3cccc(C(F)(F)F)c3)n2)c1)C1CC1 [Aurora kinase inhibitor-3],1.49 (inactive)
8,O=C(O)CCNC(=S)NCCCC[C@H](NS(=O)(=O)c1cccc(F)c1)C(=O)N[C@@H](Cc1c[nH]c2ccccc12)C(=O)NC1CCC1 [SIRT5 inhibitor 1],0.907 (inactive)
9,COc1cc(-c2cn(C)c(=O)c3cnccc23)cc(OC)c1CN1CCN(CCCCCOc2cc(-c3scnc3C)ccc2CNC(=O)[C@@H]2C[C@@H](O)CN2C(=O)[C@@H](NC(=O)C2(F)CC2)C(C)(C)C)CC1,0.634 (inactive)
10,CC(C)N(CCCNC(=O)Nc1ccc(C(C)(C)C)cc1)C[C@H]1O[C@@H](n2cc(Br)c3c(N)ncnc32)[C@H](O)[C@@H]1O,0.82 (inactive) and 0.934 (inactive)
11,CC(=O)N1CCN([C@H]2CCC[C@@H](NC(=O)c3cc4c(F)ccc(C)c4[nH]3)C2)CC1,1.5 (inactive)
12,CS(=O)(=O)NCCC1CCN(c2ncnc3cc(C(N)=O)sc23)CC1,0.762 (inactive)
13,N#CC1(c2ccc(NC(=O)c3cccnc3NCc3ccncc3)cc2)CCCC1,0.967 (inactive)
14,COc1ccc(NC(=O)c2ccc(NC3=C(C)C(=O)CC3)c(Cl)c2)cc1,0.879 (inactive)
15,C[C@]12CC[C@@H]3c4ccc(O)cc4C[C@@H](CCCCCCCCC[S+]([O-])CCCC(F)(F)C(F)(F)F)[C@H]3[C@@H]1CC[C@@H]2O (some centres undefined) [Fulvestrant],0.949 (inactive)
16,CN(C)CCCNC(=O)c1ccc(-c2cc(O)c3ncccc3c2)cc1,0.5 (inactive)
17,CC#CC(=O)N1CCC[C@H]1c1nc(-c2ccc(C(=O)Nc3ccccn3)cc2)c2c(N)nccn12 [Acalabrutinib (ACP-196)],1.28 (inactive)
18,Cc1cn(CCN2CCN(c3ccccc3-c3cc(C#N)cc(C(=O)NCCCN4CCCC4)c3)CC2)c2ccccc12,0.612 (inactive)

row,Compound,PARP1 L713F-nLuc/akaLuc ratio
1,COc1cc2c(cc1OC)-c1c(C)c3ccc(OC)c(OC)c3c[n+]1CC2 [Dehydrocorydaline],0.741 (inactive)
2,CCCCNC(=N)NC(=N)N [Buformin (hydrochloride)],0.782 (inactive)
3,N#Cc1cc2cc(CN3CCC(Nc4ncnc5sc(CC(F)(F)F)cc45)CC3)c(O)cc2n1Cc1cn[nH]c1,0.315 (active)
4,COC(=O)c1ccc(N2CCN(C)CC2)c(NC(=O)c2cccc(OC)c2)c1,0.856 (inactive)
5,Cc1cc(C)cc(Oc2ccc(CNC(=O)[C@H](C)N)cc2C)c1,1.24 (inactive)
6,O=[N+]([O-])c1cc(Nc2ccc3nonc3c2[N+](=O)[O-])ccc1Cl,1.28 (inactive)
7,O=c1[nH]c(=S)[nH]c(-c2ccccc2)c1Cc1c(O)ccc2ccccc12 [Cambinol],0.684 (inactive)
8,O=C(NCCCc1ccccc1)c1cccc(-c2cc(O)c3ncccc3c2)c1,0.729 (inactive)
9,O=c1[nH]c(Oc2cnn(Cc3ccccc3)c2)nc2cnccc12,0.946 (inactive)
10,O=C(/C=C/c1ccc(O)c(O)c1)c1ccc(O[C@@H]2O[C@H](CO)[C@@H](O)[C@H](O)[C@H]2O)c(O)c1O [Marein],0.984 (inactive)
11,C=C(C)[C@@H](CC=C(C)C)C[C@@]12C[C@@H](CC=C(C)C)C(C)(C)[C@@](CC=C(C)C)(C(=O)C(C(=O)c3ccc(O)c(O)c3)=C1O)C2=O [Garcinol],0.631 (inactive)
12,O=C1c2ccccc2C(=O)c2c(NCCc3ccc(O)cc3)ccc(NCCc3ccc(O)cc3)c21,0.91 (inactive)
13,CS(=O)(=O)c1ccc(-c2cnc(N)c(C(=O)Nc3ccccc3)n2)cc1,1.46 (inactive)
14,CNCc1ccc(-c2[nH]c3cc(F)cc4c3c2CCNC4=O)cc1 [Rucaparib (phosphate)],5.55 (active)
15,Cc1cc(C)nc(SCC(=O)Nc2ncc(Cc3cccc4ccccc34)s2)n1,0.926 (inactive)
16,Cc1nc(-c2cccnc2)sc1C(=O)Nc1ccccc1-c1cn2c(CN3CCOCC3)csc2n1,0.883 (inactive)
17,Cc1cc(Nc2nc(N[C@@H](C)c3ccc(F)cc3)c(C#N)cc2F)n[nH]1,13.6 (active)
18,CC1=C(/C=C/C(C)=C/C=C/C(C)=C/C(=O)O)C(C)(C)CCC1 [Tretinoin],0.599 (inactive)
